Inconclusive results are not listed. A call without a number means that no potency is given here. Calls of active or inactive are those of the source. The call rests on the fitted dose curve.

The assay in a line: qHTS assay to identify small molecule agonists of the AP-1 signaling pathway - cell viability counter screen (AID 1159525). Further: nearly all actives have a fitted effect of over 55% in size. The note with it: ME-180 (cervical carcinoma) AP-1-bla cells viability, ATP luminescence, 5 h; series mostly up to 76.8 µM. The source says:
National Center for Advancing Translational Sciences [NCATS]
NIH Chemical Genomics Center [NCGC]
U.S. Environmental Protection Agency [EPA]
National Institutes of Environmental Health Sciences [NIEHS]
National Toxicology Program [NTP]
U.S. Food and Drug Administration [FDA]
Activator protein-1 (AP-1), a transcription factor, plays an important role in tumor genesis by regulating genes involved in cell proliferation, differentiation, apoptosis, and angiogenesis. AP-1 activity is induced by a complex network of signaling pathways that involves extracellular signals, such as growth factors. The AP-1 protein complex formed from c-Fos and c-Jun binding to the AP-1 response element results in transcriptional activation of genes containing such elements within their promoter.
Low molecular weight molecules have been discovered and developed to modulate various components of these signaling pathways, for example, MAP kinase inhibitors. However, many points of pathway modulation remain untested due to the lack of chemical probes making this signaling locus of general interest.
Using a beta-lactamase reporter-gene under control of the AP-1 response element, a cell-based assay [CellSensor(TM) AP-1-bla ME-180 developed by Invitrogen Corp.] was used to measure EGF-induced signaling. The Tox21 10K library compounds were measured for their ability to positively modulate the action of EC50 EGF on reporter gene activity. Compounds were screened in a 15-pt titration series in 1536-well format. The cytotoxicity of the Tox21 compound library against this cell line was tested in parallel by measuring the intra cellular ATP content in the same wells.
Tox21 Assay Protocol Summary:
2500 cells/5uL in Opti-MEM medium containing 0.5% dialyzed FBS, 0.1 mM NEAA, 1 mM sodium pyruvate and 10 mM HEPES was dispensed into 1536-well black wall/clear bottom plates using a Multidrop dispenser and cells were cultured at 37 degrees Celsius overnight. Next day 23 nL of compounds dissolved in DMSO, positive controls or DMSO were delivered to each well using a pin tool. The plates were incubated at 37 degrees Celsius for 5 hours. 1 uL of LiveBLAzerTM B/G FRET substrate (Solution A+B+C+D) was added to each well using a Flying Reagent Dispenser. After incubated at room temperature for 2.5 hours the plates were measured on an EnVision plate reader at Excitation 405nm, Emission1=460nm and Emission 2=530nm. The %Activity was determined from the ratio of 460nm/530nm.
After the plates were read for Beta-Lactamase assay on Envision; 3 ul Cell Titer Glo (Promega) was added to measure the cytotoxicity and the plates were then incubated at RT in dark for 30 min. The luminescence was read on ViewLux (Perkin Elmer, Shelton, CT) using 6 sec exposure. ViewLux data was expressed as relative luminescence units.
For primary data analysis, raw plate reads for each titration point were first normalized relative to […] EGF control (100%) and DMSO only wells (basal, 0%).
For primary data analysis for viability assay, raw plate reads for each titration point were first normalized Tetra n-octyl ammonium bromide control (-100%) and DMSO (control, 100%).
In general terms: In qHTS, concentration-response curves come from the screen itself.
On to `CS(=O)(=O)Nc1ccc([N+](=O)[O-])cc1Oc1ccccc1`, for which the Potency result is “inactive”. The value for `CS(=O)(=O)c1ccc([C@@H](O)[C@@H](CO)NC(=O)C(Cl)Cl)cc1` was “inactive”; that for `O=C1N=C(O)CN1/N=C/c1ccc(-c2ccc([N+](=O)[O-])cc2)o1` was “inactive”.

In the case of `O=[N+]([O-])C(CO)(CO)CO`, the Potency result is “inactive”.

`O=C1CCCCC1`: the Potency result is “inactive”. The value for `Cc1ccc(C)c(C)c1` was “inactive”; that for `C=C(C)C(=O)OCCCCCCCCCCCC` was “inactive”. In the case of `O=[N+]([O-])c1cc(N(CCO)CCO)ccc1NCCO`, the Potency entry is “inactive”. Turning to `OCC#CCO`, the Potency entry is “inactive”. The value for `Cc1ccc(C(=O)O)o1` was “inactive”; that for `O=Nc1ccc(O)cc1` was “inactive”. The value for `CC1COc2ccccc2N1C(=O)C(Cl)Cl` (stereo not given) was “inactive”. Turning to `ClC1=C(Cl)C(Cl)(Cl)C(Cl)=C1Cl`, the Potency result is “inactive”. With `Clc1cc(Cl)c(Cl)cc1Cl` the entry was “inactive”. The value for `CCc1ccc(O)cc1` was “inactive”; that for `OC1CCCC1` was “inactive”; that for `c1ccc2ccccc2c1` was “inactive”. With `CCOC(=O)/C=C\C(=O)OCC` the entry was “inactive”. As to `CC1=C(CC(=O)O)c2cc(F)ccc2/C1=C\c1ccc(S(C)=O)cc1` (stereo not given), the Potency result is “inactive”. The value for `CC#C[C@]1(O)CC[C@H]2[C@@H]3CCC4=CC(=O)CCC4=C3[C@@H](c3ccc(N(C)C)cc3)C[C@@]21C` was “inactive”; that for `CCCCCCCCCCCCN` was “inactive”; that for `COC(=O)c1ccccc1O` was “inactive”. As to `C=C1C2CCC(C2)C1(C)C` (stereo not given), the Potency result is “inactive”. With `CCCCC(CC)COC(C)=O` (stereo not given) the entry was “inactive”.

For the molecule `CCCCOCCO`, the Potency result was “inactive”. Regarding `O=C(Oc1ccccc1)c1ccc(O)cc1`, the Potency entry is “inactive”.

For `CCC(=O)O`, the Potency result was “inactive”. As to `CC[Si](OC(C)=O)(OC(C)=O)OC(C)=O`, the Potency result was “inactive”.

Regarding `C[C@@H](O)[C@H]1C(=O)N2C(C(=O)O)=C(S[C@@H]3CN[C@H](C(=O)N(C)C)C3)[C@H](C)[C@H]12`, the Potency result was “inactive”. The value for `C[C@@H]1O[C@@H](OC[C@H]2O[C@@H](Oc3c(-c4ccc(O)c(O)c4)oc4cc(O)cc(O)c4c3=O)[C@H](O)[C@@H](O)[C@@H]2O)[C@H](O)[C@H](O)[C@H]1O` was “inactive”; that for `CN(CCOc1ccc(CC2SC(=O)NC2=O)cc1)c1ccccn1` (stereo not given) was “inactive”; that for `COCC(C)O` (stereo not given) was “inactive”. The value for `Cc1cc(O)c2c(c1)C(=O)c1cc(O)cc(O)c1C2=O` was “inactive”; that for `NS(=O)(=O)c1cc2c(cc1Cl)NC=NS2(=O)=O` was “inactive”. With `NCCc1ccc(O)c(O)c1` the entry was “inactive”; with `CCOC(=O)[C@H](CCc1ccccc1)N[C@@H](C)C(=O)N1Cc2ccccc2C[C@H]1C(=O)O`, “inactive”.

On to `NC(=O)NNc1ccccc1`, for which the Potency entry was “inactive”. With `Clc1ccc(Cl)c(Cl)c1Cl` the entry was “inactive”; with `C=CC(=O)OCCCCCCCC(C)C`, “inactive”. The value for `CC1(C)CC(N=C=O)CC(C)(CN=C=O)C1` (stereo not given) was “inactive”.

(Values after PubChem BioAssay (Tox21).)
